Assay outcomes from PubChem BioAssay.
Shown are actives, neighbours in structure and some others; about 1.5% of the full set was active somewhere.
eLon inh – inhibits E. coli Lon protease. inhibition, % at 7.94 µM. P0A9M0. purified E. coli Lon protease, fluorescence polarization. AID 602123. hit rate 0.42% among 360,000; in the data active = inhibition above about 13%, passing the limit was not always enough;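 note: 0% = enzyme with probe and DMSO and 100% = no enzyme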
GLD-1 TGE inh – GLD-1-TGE RNA interaction inhibition (C. elegans). purified GLD-1 + fluorescein TGE RNA, fluorescence polarization. Q17339. inhibition, % at 5.96 µM. hit rate 0.44% among 320,000;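 active = percent inhibition above a per-plate cutoff, the plate mean of test compounds plus 3 SD, cut at about 30% in these data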;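 note: 0% = DMSO wells with GLD-1 and probe and 100% = wells lacking GLD-1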
EBV gp42 block – inhibitors of Epstein-Barr virus glycoprotein 42 | Fluorescence polarization binding assay, mP read-out | AID 1085 | Q1HVG2 | hit rate 0.42% among 220,000 | inhibition, % (tested at 21.74 µM); in the data active = inhibition above about 50%
LANA DNA inh – KSHV C-LANA DNA binding inhibition | MBP-C-LANA/FAM-LBS DNA binding, fluorescence polarization | inhibition, % at 9 µM | hit rate 0.078% among 340,000;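 active = highest replicate inhibition at or above 60% at 9 µM, even if other replicates fall short; inactive = all replicates below 60% inhibition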;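 note: 0% = neutral control wells and 100% = 4 µM acridine orange control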
Keap1-Nrf2 PPI – Keap1-Nrf2 (human) interaction inhibition. Keap1 Kelch-Nrf2 peptide fluorescence polarization, 1536-well. Q14145. hit rate 0.15% among 340,000. inhibition, % at 9.4 µM; in the data active = inhibition above about 12%;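 note: human Keap1 Kelch domain with fluorescein labeled Nrf2 9mer peptide probe; 0% = neutral control wells and 100% = peptide positive control; higher means more block of Keap1 binding to Nrf2 peptide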
LANA-H2B inh – blocks KSHV LANA binding to histone H2A/H2B. Q9QR71. cell-free LANA-H2A/H2B peptide, fluorescence polarization. inhibition, % (no concentration beside the values). hit rate 0.6% among 320,000. AID 2629; in the data active = inhibition mostly above about 10%, no sharp cut-off; inactive = mostly below about 6.7%
Target sequence (Q9QR71 whole entry, looked up): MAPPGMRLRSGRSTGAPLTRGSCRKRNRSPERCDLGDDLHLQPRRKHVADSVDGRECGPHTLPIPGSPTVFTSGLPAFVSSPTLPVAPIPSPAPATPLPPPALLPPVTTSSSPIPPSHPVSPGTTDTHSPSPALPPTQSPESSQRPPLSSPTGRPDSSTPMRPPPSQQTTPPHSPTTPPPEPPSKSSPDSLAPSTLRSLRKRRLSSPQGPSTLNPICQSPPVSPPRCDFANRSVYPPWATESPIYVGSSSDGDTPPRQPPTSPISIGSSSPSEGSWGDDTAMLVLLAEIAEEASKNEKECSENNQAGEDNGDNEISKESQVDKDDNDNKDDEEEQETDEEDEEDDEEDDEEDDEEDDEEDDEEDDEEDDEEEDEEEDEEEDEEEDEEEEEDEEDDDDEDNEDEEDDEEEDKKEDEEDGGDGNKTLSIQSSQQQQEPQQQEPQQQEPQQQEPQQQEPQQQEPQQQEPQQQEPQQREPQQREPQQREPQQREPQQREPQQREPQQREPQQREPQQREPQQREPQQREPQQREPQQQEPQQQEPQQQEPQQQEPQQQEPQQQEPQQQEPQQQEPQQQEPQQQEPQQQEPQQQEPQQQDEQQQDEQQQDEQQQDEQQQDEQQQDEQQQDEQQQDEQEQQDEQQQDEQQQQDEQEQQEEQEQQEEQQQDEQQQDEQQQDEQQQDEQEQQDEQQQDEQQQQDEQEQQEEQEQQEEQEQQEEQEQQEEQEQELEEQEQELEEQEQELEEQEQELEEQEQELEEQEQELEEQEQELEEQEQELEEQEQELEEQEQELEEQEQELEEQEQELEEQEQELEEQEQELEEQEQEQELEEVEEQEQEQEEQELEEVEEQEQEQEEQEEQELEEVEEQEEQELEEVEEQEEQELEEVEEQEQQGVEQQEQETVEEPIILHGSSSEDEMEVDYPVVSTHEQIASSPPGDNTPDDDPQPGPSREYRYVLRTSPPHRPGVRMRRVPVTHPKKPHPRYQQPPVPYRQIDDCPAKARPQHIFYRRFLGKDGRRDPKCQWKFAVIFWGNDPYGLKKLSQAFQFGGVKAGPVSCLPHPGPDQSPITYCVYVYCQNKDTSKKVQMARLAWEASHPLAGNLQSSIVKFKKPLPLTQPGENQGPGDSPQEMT
Numbers without * were called inactive; ! = not confirmed by another sample.

How did CC(=O)c1ccc2c(c1)C1C(Cl)C(Sc3ccccc3[N+](=O)[O-])CC1C(C(=O)O)N2 (stereo not given) do in these assays?
eLon inh: 22.5*; GLD-1 TGE inh: 8.2; EBV gp42 block: 26.4; LANA DNA inh: 8.3; Keap1-Nrf2 PPI: -5.2; LANA-H2B inh: 2.6

How did Cc1ncoc1C(=O)NCC1=C(c2ccc(S(C)(=O)=O)cc2)C[C@@H]2CC[C@H]1N2Cc1ccco1 do in these assays?
eLon inh: 5.5

How did CC(=NCC1CCCO1)c1c(O)n(Cc2ccccc2)c(=O)[nH]c1=O (stereo not given) do in these assays?
eLon inh: -13.3; GLD-1 TGE inh: 7.2; EBV gp42 block: -18.4; LANA DNA inh: 0.3; Keap1-Nrf2 PPI: -1.3; LANA-H2B inh: -2.6

How did CCOc1cccc(N2C(=O)/C(=C/c3ccco3)C(=O)NC2=S)c1 do in these assays?
eLon inh: -22.9; GLD-1 TGE inh: -21.8; Keap1-Nrf2 PPI: 0.1; LANA-H2B inh: -2.6

Results for Cn1ncc(Cl)c1C(=O)N1CCC2(CC1)OCCO2 ?
eLon inh: -10.3; GLD-1 TGE inh: 4.6; LANA DNA inh: -1.0; Keap1-Nrf2 PPI: 2.4; LANA-H2B inh: -1.8

Results for Cc1cc(/C=C2/C(=O)NC(=O)N(c3ccc(Br)cc3)C2=O)c(C)n1C ?
eLon inh: -35.3; GLD-1 TGE inh: -7.0; EBV gp42 block: 19.9; LANA DNA inh: 2.5; Keap1-Nrf2 PPI: -2.0; LANA-H2B inh: 2.0

How did CC(C)[C@H]1C(=O)N2CCC[C@H]2[C@]2(O)O[C@](NC(=O)[C@@H]3C=C4c5cccc6[nH]cc(c56)C[C@H]4N(C)C3)(C(C)C)C(=O)N12 do in these assays?
eLon inh: 64.0*; GLD-1 TGE inh: 129.4*; EBV gp42 block: 112.3*; LANA DNA inh: 28.1; Keap1-Nrf2 PPI: 15.1*; LANA-H2B inh: 10.6*

Results for COc1ccc(C(=O)N2CCC3(CC2)OCCO3)cc1 ?
eLon inh: -1.4; GLD-1 TGE inh: 10.4; LANA DNA inh: -1.2; Keap1-Nrf2 PPI: -5.1; LANA-H2B inh: 0.3

What do the screens show for `CC(C)C[C@H]1C(=O)N2CCCC2[C@]2(O)O[C@](NC(=O)[C@@H]3C=C4c5cccc6[nH]cc(c56)CC4N(C)C3)(C(C)C)C(=O)N12` (stereo not given in full)?
eLon inh: 62.5; GLD-1 TGE inh: 117.3*; EBV gp42 block: 97.1*; LANA DNA inh: 24.4; Keap1-Nrf2 PPI: 15.7*; LANA-H2B inh: 21.2*!

What do the screens show for `CN1C(=O)/C(=C\N2CCc3ccccc32)C(=O)NC1=S`?
eLon inh: -28.0; GLD-1 TGE inh: 5.5; EBV gp42 block: 90.2*; LANA DNA inh: 0.9; Keap1-Nrf2 PPI: -10.1; LANA-H2B inh: 2.0

What do the screens show for `CC(=O)Nc1cc(C(=O)N2CCC3(CC2)OCCO3)ccc1Sc1ccc(F)cc1`?
eLon inh: -5.8; GLD-1 TGE inh: 1.1; EBV gp42 block: 7.1; LANA DNA inh: 0.6; Keap1-Nrf2 PPI: 2.6; LANA-H2B inh: 28.8*

How did CC(C)[C@@]1(NC(=O)[C@@H]2C[C@@H]3c4cccc5[nH]cc(c45)C[C@H]3N(C)C2)O[C@@]2(O)[C@@H]3CCCN3C(=O)[C@H](Cc3ccccc3)N2C1=O do in these assays?
eLon inh: -15.1; GLD-1 TGE inh: 8.8; EBV gp42 block: 11.9; LANA DNA inh: 0.1; Keap1-Nrf2 PPI: -0.5; LANA-H2B inh: 15.6*

Results for O=C1NC(=S)N(c2ccccc2)C(=O)/C1=C/c1ccco1 ?
eLon inh: -63.5; GLD-1 TGE inh: 25.4; LANA DNA inh: 87.7*; Keap1-Nrf2 PPI: -0.1; LANA-H2B inh: 4.6

Results for O=C1CC(=O)N(Cc2ccccc2)C(=O)N1Cc1ccccc1 ?
eLon inh: -133.8; LANA DNA inh: 0.2; Keap1-Nrf2 PPI: -11.9

Results for O=C1NCN(c2ccccc2)C12CCN(C(c1cc3ccccc3o1)c1nnnn1C1CCCCC1)CC2 (stereo not given) ?
eLon inh: -1.3

Results for CC(C)CC(C)N (stereo not given) ?
eLon inh: 13.2; GLD-1 TGE inh: 3.2; LANA DNA inh: -0.4; Keap1-Nrf2 PPI: 0.3; LANA-H2B inh: 44.9*

Results for CN1C(=O)/C(=C/c2cccn2-c2ccc3ccccc3c2)C(=O)NC1=S ?
eLon inh: -13.5; GLD-1 TGE inh: 0.6; EBV gp42 block: -5.5; LANA DNA inh: 2.5; Keap1-Nrf2 PPI: -3.0; LANA-H2B inh: 1.0

Results for CC12Cc3cn[nH]c3C=C1CCC1C2CCC2(C)C1CCC2(C)O (stereo not given) ?
eLon inh: -11.0; LANA DNA inh: -0.8; Keap1-Nrf2 PPI: -6.0

How did CS(=O)(=O)c1ccc(C2=C(CNC(=O)c3nccs3)[C@H]3CC[C@@H](C2)N3CCOc2ccccc2)cc1 do in these assays?
eLon inh: 0.1

How did O=c1c2ccccc2nc(C[n+]2ccccc2)n1-c1cccc(C(F)(F)F)c1 do in these assays?
eLon inh: 0.0; GLD-1 TGE inh: 3.4; EBV gp42 block: 8.3; LANA DNA inh: -1.0; Keap1-Nrf2 PPI: -5.4; LANA-H2B inh: 0.1

Results for O=c1[nH]c(=O)n(C2CCCCC2)c(O)c1C=Nc1ccc(N2CCOCC2)cc1 ?
eLon inh: -2.4; GLD-1 TGE inh: 2.8; EBV gp42 block: -0.9; LANA DNA inh: 197.5*; Keap1-Nrf2 PPI: -2.1; LANA-H2B inh: 8.5

Results for O=C(c1ccncc1)C12CN3CN(CN(C3)C1)C2 ?
eLon inh: 8.6; GLD-1 TGE inh: 1.7; EBV gp42 block: 2.9; LANA DNA inh: 1.7; Keap1-Nrf2 PPI: -4.8; LANA-H2B inh: 2.1

How did CN1C(=O)C(=Cc2ccc(N3CCCCCC3)cc2)C(=O)N(C)C1=O do in these assays?
eLon inh: -2.3; GLD-1 TGE inh: -1.2; EBV gp42 block: 84.0*; LANA DNA inh: 3.1; Keap1-Nrf2 PPI: -0.9; LANA-H2B inh: -1.8

Results for COc1ccccc1Cn1c(SCC(=O)C(C)(C)C)nc2cc(C(=O)N3CCC4(CC3)OCCO4)ccc2c1=O ?
GLD-1 TGE inh: 5.7; EBV gp42 block: 3.1; LANA-H2B inh: 11.7*

What do the screens show for `CCn1c(O)c(C=Nc2ccc(N3CCOCC3)c(Br)c2)c(=O)n(CC)c1=S`?
eLon inh: -5.5; GLD-1 TGE inh: -0.7; EBV gp42 block: -11.7; LANA DNA inh: 18.4; Keap1-Nrf2 PPI: -15.2; LANA-H2B inh: 2.3

What do the screens show for `Cc1cc(/C=C2\C(=O)NC(=O)N(c3cccc(Br)c3)C2=O)c(C)n1C`?
eLon inh: -34.4; GLD-1 TGE inh: -1.5; EBV gp42 block: 111.0*; LANA DNA inh: 2.8; Keap1-Nrf2 PPI: 5.3; LANA-H2B inh: 0.9

What do the screens show for `CC(=O)Nc1cc(C(=O)N2CCC3(CC2)OCCO3)ccc1Sc1ccc(C)cc1`?
eLon inh: -2.3; GLD-1 TGE inh: -1.1; EBV gp42 block: -8.3; LANA DNA inh: -0.3; Keap1-Nrf2 PPI: 2.6; LANA-H2B inh: -0.4

How did CC(C)[C@@]1(NC(=O)[C@@H]2C=C3c4cccc5[nH]cc(c45)C[C@H]3N(C)C2)O[C@@]2(O)[C@@H]3CCCN3C(=O)[C@H](Cc3ccccc3)N2C1=O do in these assays?
EBV gp42 block: 111.5*
